This is an account of results in PubChem BioAssay (NCI).

Compounds without any hit were thinned out: in the full panel of roughly 83,000, 20% have a hit.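 Negative percent growth values reflect cell death: -40 means 40% of the cells present at the start died, and -100 means all died.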 Values without a mark were called inactive. Calls of active or inactive are those of the source. How the source made its calls: active means growth percent below 10; inactive means the rest.

Assay in all cases: NCI-60 one-dose screen, 48 h (100 = growth as untreated, 0 = no growth, -100 = all killed)
Holding throughout (settings): 10 µM unless noted

Assay [1] relates to SR leukemia.
Assay [2] relates to RPMI-8226 leukemia.
For assay [3], the system named is OVCAR-8 ovarian.
In assay [4] the test system is OVCAR-5 ovarian.
The subject of assay [5] is OVCAR-4 ovarian.
Assay [6] deals with SK-OV-3 ovarian.
The subject of assay [7] is IGROV1 ovarian.
Assay [8] has as its system OVCAR-3 ovarian.
Assay [9] has as its system HS 578T breast.
In assay [10] the test system is NCI/ADR-RES ovarian.

On to `NC(=O)Nc1ccc(-n2cnc3cc(-c4ccc(O)cc4)ccc32)cc1`, for which the growth in [1] is 88.1%; in assay [2], 91.5%; in [3], 97.4%; in assay [4], 97.5%; in [5] it was 89%; in [6] it was 137%. Also, the growth was 108% in [7], 108% in assay [8], 109% in [9] and 103% in assay [10].

For `Cc1ccc(-n2c3c(c(-c4ccccc4)c2-c2ccccc2)C2=NCCN2C=N3)cc1`, the growth in [1] was 80%; in assay [2] it was 77.8%; in assay [3], 75.2%; in assay [4], 103%; in assay [5] it was 78.5%; in assay [6], 94.7%. The growth in [7] was 62.6%; in assay [8], 90.5%; in assay [9], 94.8%; in assay [10] it was 100%.

For the molecule `COc1ccc(/C=C/c2nc(Nc3ccc(Cl)cc3)c3ccccc3n2)cc1`, the growth was -3.22% (active) in assay [1]; 52.9% in assay [2]; 61.4% in assay [3]; 73.2% in assay [4]; 60.2% in assay [5]; 83.6% in assay [6]. In addition, the growth was 75.9% in [7], 67.2% in assay [8], 70.5% in assay [9] and 65.7% in assay [10].

`CCCCCN1C=C/C(=C\C(=O)n2ccc3ccccc32)c2ccccc21`: the growth is 82.8% in assay [1]; 73.7% in assay [2]; 93.6% in assay [3]; 93.7% in assay [4]; 71.6% in [5]; 78.5% in assay [6]. The growth in assay [7] is 65.5%; in assay [8], 86.4%; in [9] it was 92.2%; in assay [10] it was 94.3%.

`CCOC(=O)c1cc(C(=O)c2ccc(OC)cc2)n2ccc(/C=C/c3cc[n+](CC(=O)c4ccc(OC)cc4)cc3)cc12`: the growth in assay [1] was -29.5% (active); in assay [2] it was 10.4%; in assay [3], 21.1%; in assay [4] it was 87.1%; in assay [5] it was 16.1%; in assay [6] it was 109%. In addition, the growth in assay [7] was 63.1%; in assay [8] it was 60.9%; in assay [9], 105%; in assay [10] it was 98.1%.

As to `O=C(Cc1ccc(/C=C/C(=O)c2ncc[nH]2)cc1)Nc1ccc(Cl)cc1`, the growth is 0.986% (active) in assay [1]; -29.2% (active) in [2]; -6.61% (active) in assay [3]; 41.7% in [4]; 37.5% in assay [5]; 64.3% in assay [6]. Moreover, the growth in assay [7] is 27.9%; in assay [8], -4.9% (active); in assay [9] it was 5.07% (active); in [10], 19.5%.

Turning to `O=C1Nc2cc(-c3ccc(NS(=O)(=O)c4ccccc4)cc3)ccc2/C1=C/c1ccc[nH]1`, the growth in assay [1] was 6.67% (active); in [2], 77.8%; in assay [3], 97.1%; in assay [4], 52%; in assay [5] it was 68.7%; in assay [6], 79.1%. The growth in assay [7] was 93.1%; in assay [8] it was 108%; in assay [9] it was 97.7%; in assay [10] it was 92.6%.

Take `Clc1ccc(-c2ccc(CNCC3CCNCC3)o2)c(-c2ccccc2)c1`: the growth was -60.9% (active) in [1]; -54.4% (active) in [2]; -66.9% (active) in assay [3]; -90.6% (active) in assay [4]; -38.2% (active) in [5]; 45.4% in assay [6]. Also, the growth in assay [7] is -64% (active); in assay [8], -79.9% (active); in assay [9] it was -49.8% (active); in assay [10], -32.5% (active).

As for `COc1cc(/C=N/O)nc(-c2ccccn2)c1`, the growth was 9.23% (active) in assay [1]; 18.7% in [2]; 17.6% in [3]; 45.3% in [4]; 22.2% in [5]; 28.6% in [6]. Besides, the growth was 19.2% in assay [7], 18.2% in assay [8], 65% in assay [9] and 4.37% (active) in [10].

For the molecule `Cc1cc2c(C(=O)NCC#N)cccc2n1-c1nc2c(c(NCc3ccccc3)n1)CCCC2`, the growth in assay [1] was 4.15% (active); in assay [2], 5.03% (active); in assay [3], 8.66% (active); in assay [4], 1.88% (active); in [5], -8.8% (active); in assay [6], -6.94% (active). The growth in assay [7] was -22.1% (active); in [8] it was -59.9% (active); in assay [9], 12%; in [10], 1.16% (active).

As for `O=C1c2ccccc2CCC12OC2c1cn(-c2ccccc2)nc1-c1ccc(Cl)cc1` (stereo not given), the growth in [1] was 70.4%; in [2], 81.3%; in [3], 94.5%; in [4], 111%; in assay [5], 99.2%; in assay [6], 111%. The growth in assay [7] is 95.1%; in assay [8], 115%; in assay [9], 93.3%; in assay [10], 102%.

With `O=C(c1nc2ccccc2[nH]1)C1C(c2ccc(Br)cc2)C2CC3CCCC[C@H]3N2[C@@]12C(=O)Nc1cc(Cl)ccc12` (stereo not given in full), the growth in [1] is 31.3%; in [2], 17%; in assay [3] it was 58.5%; in assay [4], 46.8%; in assay [5], 34.7%; in assay [6], 67.6%. Besides, the growth is 28.8% in assay [7], 34.3% in assay [8], 66.8% in assay [9] and 46.7% in [10].

Regarding `O=C(NO)c1ccc(-n2nc(-c3ccccc3)c3ccccc32)cc1`, the growth in [1] is 22.8%; in assay [2] it was 32.6%; in assay [3] it was 32.6%; in [4] it was 63.8%; in assay [5] it was 19.2%; in assay [6] it was 58.7%. The growth in assay [7] was 44.9%; in assay [8] it was 1% (active); in [9], 55.5%; in assay [10], 22.7%.

On to `COc1ccc(C(=O)c2cc(OC)c(OC)c(OC)c2)cc1O`, for which the growth is 7.02% (active) in assay [1]; 12.7% in [2]; 14.1% in assay [3]; 31.8% in assay [4]; 30.6% in assay [5]; 37.2% in [6]. Also, the growth in assay [7] was 16.2%; in assay [8], -6.73% (active); in [9], 28.8%; in [10], -32.3% (active).

As for `CN1CCN(c2ccc(NC3=C(Cl)C(=O)c4ncccc4C3=O)cc2C(F)(F)F)CC1`, the growth in assay [1] is 9.03% (active); in assay [2], -4.52% (active); in assay [3], 30.4%; in [4], 100%; in assay [5], -96.8% (active); in [6], 84.9%. For the same molecule, the growth in assay [7] is -37.6% (active); in assay [8], -82.9% (active); in [9], 92.9%; in assay [10] it was 81.9%.

As to `S=c1cc(S)c2cc(Br)ccc2[nH]1`, the growth in [1] is 94.1%; in assay [2], 96.7%; in [3], 91.5%; in assay [4], 114%; in assay [5], 92.6%; in [6] it was 98.6%. Further, the growth in assay [7] is 89.5%; in assay [8] it was 100%; in assay [9], 109%; in assay [10] it was 101%.

With `COc1ccc(/C=C/c2nc(Nc3ccc(S(=O)(=O)Nc4cc(C)on4)cc3)c3ccccc3n2)cc1`, the growth in assay [1] is 45.4%; in [2], 67.9%; in assay [3], 61.3%; in assay [4], 71.1%; in [5] it was 73.4%; in [6], 77.4%. The growth in [7] is 78%; in [8], 83.7%; in [9], 80.3%; in assay [10], 75.7%.

Consider `N#Cc1cc(-c2nc3ccccc3s2)c(=O)n(NS(=O)(=O)c2ccccc2)c1N`, for which the growth was 108% in [1]; 103% in assay [2]; 106% in assay [3]; 102% in [4]; 107% in [5]; 90.3% in assay [6]. The growth in assay [7] was 98.7%; in [8] it was 114%; in assay [9], 101%; in assay [10], 105%.

As to `O=C(Nc1ncc(Cc2cc(Cl)ccc2Cl)s1)c1cccs1`, the growth was 22.9% in assay [1]; 57.2% in [2]; 74.4% in [3]; 73.9% in assay [4]; 80% in assay [5]; 72.1% in assay [6]. Further, the growth in [7] was 59.3%; in assay [8], 65.2%; in assay [9] it was 74.3%; in assay [10] it was 34.7%.

On to `O=S(=O)(NCCCNc1nccc(-c2c(-c3cccc(O)c3)nc3occn23)n1)c1ccc(Cl)cc1`, for which the growth in [1] was 87.1%; in assay [2], 81%; in [3] it was 77.5%; in assay [4] it was 130%; in [5], 108%; in [6], 75.4%. In addition, the growth was 59.7% in [7], 93.2% in [8], 92.8% in assay [9] and 112% in assay [10].

In the case of `CN(C)CC(O)c1ccc(/C=C/c2ccc(Cl)cc2)cc1` (stereo not given), the growth in assay [1] is -38.8% (active); in assay [2], -8.89% (active); in assay [3] it was -34.2% (active); in [4], 2.11% (active); in [5] it was 25.2%; in assay [6], 52.8%. Besides, the growth in assay [7] is -57.8% (active); in assay [8], -64.8% (active); in [9] it was -26.3% (active); in assay [10] it was 5.74% (active).

In the case of `O=C(N/N=C/c1ccc(Oc2ccccc2)cc1)c1cnn2c1NC(c1ccccc1)C2` (stereo not given), the growth in [1] was 31%; in assay [2], 75.7%; in assay [3], 52.1%; in [4] it was 78%; in assay [5], 26.6%; in [6], 48.5%. Moreover, the growth was 59.3% in [7], -32.6% (active) in [8], 32.3% in [9] and 68.7% in assay [10].
